Consider 14 compounds from PubChem BioAssay (NCI).

The structures appear in SMILES notation. Compounds without any hit were thinned out: in the full panel of roughly 83,000, 20% have a hit.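 Values shown are percent growth following 48 h exposure of cells in 96-well plates to a single concentration of compound; below 10 was considered active.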 Unmarked numbers belong to inactive results. Active and inactive are the calls of the source.

The experiment relates to HL-60(TB) leukemia. Description: NCI-60 one-dose screen, 48 h (100 = growth as untreated, 0 = no growth, -100 = all killed). The conditions noted are these: 10 µM unless noted.
For `CCOC(=O)c1cnc2c(C)cc(C)cc2c1NCCCN(C)C`, the growth was 9.86% (active).

Consider `COc1ccc(/C=N/NC(=O)c2ccc(S(C)(=O)=O)cc2)cc1OC`, for which the growth was 54.1%.

For the compound `O=Cc1ncc(-c2ccc(C(F)(F)F)cc2)c(NC2CCCCCC2)n1`, the growth was -50.6% [100 µM] (active).

Turning to `CC(C)CCC[C@@H](C)[C@H]1CC[C@H]2[C@@H]3CC=C4N(c5ccccc5)C(=O)CC[C@]4(C)[C@H]3CC[C@]12C`, the growth was 90.9%. For `O=C(Nc1ncc(Cc2ccccc2Cl)s1)c1ccc2c(c1)OCCO2`, the growth was -56.8% (active).

Turning to `O=C(N/N=C/c1ccc(OC(F)F)c(OC2CCCC2)c1)c1cnn2c1NC(c1ccccc1)C2` (centres undefined), the growth is 100%. Then `CC(NC(=O)c1ccccc1)C(=O)Nc1ccccc1` (centres undefined), with 107%.

On to `COC(=O)c1ccc2c(c1)nc(-c1ccc(Cl)cc1)n2-c1cc(C(C)(C)C)[nH]n1`, for which the growth was 14.9%. In the case of `O=C(NC1CCOCC1)c1ccc2c(c1)CN(c1ncc(Cc3cccc(-n4cccn4)c3)s1)CC2`, the growth was 68.7%. Regarding `COc1ccc(-c2nc(N/N=C/c3ccco3)nc(N3CCOCC3)c2C#N)cc1`, the growth was 94.8%. Under `O=C(NCCN1CCOCC1)Nc1ccc(-c2cc3c(Nc4ccc(Oc5cccc(C(F)(F)F)c5)c(Cl)c4)ncnc3s2)cc1` stands -25.6% (active); under `CC1(O)OC(COc2ccc(Cl)cc2)COC1O` (centres undefined), 105%; under `Cc1cc(NCC(=O)Nc2ccc(-c3nc4ccccc4s3)cc2)no1`, 96.5%. In the case of `CCOC(=O)/C(=C\c1ccc(-c2ccccc2)cc1)C(C)=O`, the growth is 93.7%.
